# According to ChEMBL document CHEMBL1157539, “Thousands of chemical starting points for antimalarial lead identification” (Nature, 2010):
# System: Plasmodium falciparum
# Experiment: GSK_TCMDC: Inhibition of Plasmodium falciparum 3D7 in whole red blood cells, using parasite LDH activity as an index of growth. Test compounds present at 2uM
# Type: functional
row,SMILES,Inhibition [%]
1,O=C(Nc1ccncc1)c1cc(C(=O)Nc2ccncc2)cc([N+](=O)[O-])c1,100
2,O=C(Nc1cccc(-c2ccc(CN3CCNCC3)cc2)c1)c1cccc(Cl)c1.O=C(O)C(F)(F)F,92
3,Cl.Oc1cccc(-c2nc3cc(C4=NC5CCCCC5N4)ccc3[nH]2)c1 (stereo not given),98
4,COCCn1c(-c2cccc(Cl)c2)nn(-c2ccc([N+](=O)[O-])cc2C#N)c1=S,100
5,COc1ccc(OCCCN2CCCCC2)cc1S(=O)(=O)c1ccc(OCc2ccc(C(F)(F)F)cc2)cc1.Cl,94
6,C/C=C/COc1ccc(-c2c(C)[nH]c(C)c(Cl)c2=O)cc1,97
7,O=C(c1cc2ccccc2o1)N1CCc2cc3nccc(N4CCN5CCC[C@H]5C4)c3cc21,99
8,CCc1c[nH]c2c(N(c3ccccc3)S(C)(=O)=O)cc(C(=O)N[C@@H](Cc3ccccc3)[C@H](O)CNCc3cccc(C(F)(F)F)c3)cc12.O=CO,93
9,CC(C)COc1ccc(Cl)cc1Cc1ccc(-c2nc3cc(N4CCN(C)CC4)ccc3[nH]2)o1.Cl,100
10,CCN(CC(C)O)C(=O)c1ccc(-c2cccc(-c3nc4cccc(C)c4[nH]3)c2)cc1 (stereo not given),100
11,Cc1ccc2[nH]c(-c3cc(-c4cccc(CCN5CCOCC5)c4)cnc3N)nc2c1.O=C(O)C(F)(F)F,100
12,CCOCCCNc1nc2cc(OC)c(OC)cc2c2nc(-c3ccccc3)nn12,96
13,CC(C)Cn1c(Sc2ccc(C#N)c([N+](=O)[O-])c2)nnc1-c1ccc(N(C)C)cc1,98
14,COc1cc2c(cc1N(C(C)C)S(=O)(=O)c1sc3ccc(Cl)cc3c1C)CCNCC2.Cl,91
15,CC(=O)Nc1ncc(C(=O)Nc2cccc(-c3cccc(-c4nc5cc(F)ccc5[nH]4)c3)c2)s1,100
16,CC1(CCN2CCC(c3c[nH]c4cnccc34)CC2)CCCc2c(Br)cccc2C1=O.Cl (stereo not given),100
17,CN(C)CCCNc1nccc(N(C)c2ccc(NC(=O)Nc3cc(C(F)(F)F)ccc3F)cc2)n1.O=C(O)C(F)(F)F,93
18,CCCCSc1nc2c(c(=O)n1Cc1ccco1)C1(CCCCC1)Cc1ccccc1-2,96
19,O=c1ccccn1CCCC1CCCCN1 (stereo not given),96
20,COc1cc(-c2nc3c4ccccc4c4ccccc4c3[nH]2)cc(OC)c1OC,90

row,SMILES,Inhibition [%]
1,O=C(O)C1CC(=O)N(c2ccc(Cl)cc2)C1 (stereo not given),97
2,NCC1CCCN1Cc1ccc(-c2ccc(-c3nc4cc(F)ccc4[nH]3)cc2)cc1.O=C(O)C(F)(F)F (stereo not given),100
3,Oc1cccc(Nc2nc(NCc3ccccc3)c3ccccc3n2)c1,95
4,Cc1cccc2nc(-c3cccc(-c4cccc(CNCCCN5CCCC5=O)c4)c3)[nH]c12.O=C(O)C(F)(F)F,100
5,NC(=O)c1ccsc1NC(=O)CNC(c1ccc(F)cc1)c1cccs1 (stereo not given),92
6,O=C(NCC1CCN(C/C=C/c2ccccc2)CC1)Nc1ccc(Oc2ccccc2)cc1,83
7,Cc1cc(NC(=O)c2ccco2)ccc1OC1CCN(Cc2ccccc2)CC1.O=C(O)C(F)(F)F,93
8,O=C(Nc1ccc(OC2CCN(Cc3ccccc3)CC2)c(Cl)c1)c1cccs1.O=C(O)C(F)(F)F,96
9,Cc1ccccc1C1CCN(C2CCC(NC(=O)/C=C/c3cccc(F)c3)CC2)CC1 (stereo not given),84
10,Cc1cc(NC(=O)Nc2ccc3ccn(C)c3c2)c2ccccc2n1,100
11,CCc1c(CCNCCCCCNCCc2ccc(OC)c(OC)c2CC)ccc(OC)c1OC.Cl,100
12,CC(=O)N(C)C1CCN(Cc2cccc(-c3ccc(-c4nc5cc(F)ccc5[nH]4)cc3)c2)C1.O=C(O)C(F)(F)F (stereo not given),92
13,Nc1c2c(nc3ccccc13)C(=Cc1ccc(O)cc1)CCC2,99
14,Cn1cncc1C(=O)Nc1cccc(-c2cccc(-c3nc4ccccc4[nH]3)c2)c1,100
15,O=c1cnc2ccc(F)cc2n1CCN1CCC(NCc2cc(-c3ccccc3)cs2)CC1,91
16,CC1(C)N=C(N)N=C(NOCCCCCCONC2=NC(N)=NC(C)(C)N2)N1,95
17,CCn1cnc2c(Nc3cccc([N+](=O)[O-])c3)nc(N3CCC(N4CCCCC4)CC3)nc21,98
18,Cn1nc(-c2cccc(CNC3CCc4ccccc43)c2)c2cnc(NC3CCCC3)nc21 (stereo not given),100
19,CCOc1cc(NC(=O)Nc2ccnc3ccccc23)cc(OC)c1.Cl,98
20,O=C(NCCCCN1CCC(c2ccc3c(c2OCC(O)c2ccc(Cl)cc2)CCCC3)CC1)c1ccc(-c2ccc(C(F)(F)F)cc2)cc1 (stereo not given),89

# System: Plasmodium falciparum
# Experiment: GSK_TCMDC: Inhibition of Plasmodium falciparum Dd2 in whole red blood cells, using parasite LDH activity as an index of growth. Test compounds present at 2uM
# Type: functional
row,SMILES,Inhibition [%]
1,O=C(Nc1ccncc1)c1cc(C(=O)Nc2ccncc2)cc([N+](=O)[O-])c1,50
2,O=C(Nc1cccc(-c2ccc(CN3CCNCC3)cc2)c1)c1cccc(Cl)c1.O=C(O)C(F)(F)F,4
3,Cl.Oc1cccc(-c2nc3cc(C4=NC5CCCCC5N4)ccc3[nH]2)c1 (stereo not given),97
4,COCCn1c(-c2cccc(Cl)c2)nn(-c2ccc([N+](=O)[O-])cc2C#N)c1=S,100
5,COc1ccc(OCCCN2CCCCC2)cc1S(=O)(=O)c1ccc(OCc2ccc(C(F)(F)F)cc2)cc1.Cl,8
6,C/C=C/COc1ccc(-c2c(C)[nH]c(C)c(Cl)c2=O)cc1,97
7,O=C(c1cc2ccccc2o1)N1CCc2cc3nccc(N4CCN5CCC[C@H]5C4)c3cc21,100
8,CCc1c[nH]c2c(N(c3ccccc3)S(C)(=O)=O)cc(C(=O)N[C@@H](Cc3ccccc3)[C@H](O)CNCc3cccc(C(F)(F)F)c3)cc12.O=CO,98
9,CC(C)COc1ccc(Cl)cc1Cc1ccc(-c2nc3cc(N4CCN(C)CC4)ccc3[nH]2)o1.Cl,41
10,CCN(CC(C)O)C(=O)c1ccc(-c2cccc(-c3nc4cccc(C)c4[nH]3)c2)cc1 (stereo not given),32
11,Cc1ccc2[nH]c(-c3cc(-c4cccc(CCN5CCOCC5)c4)cnc3N)nc2c1.O=C(O)C(F)(F)F,99
12,CCOCCCNc1nc2cc(OC)c(OC)cc2c2nc(-c3ccccc3)nn12,98
13,CC(C)Cn1c(Sc2ccc(C#N)c([N+](=O)[O-])c2)nnc1-c1ccc(N(C)C)cc1,98
14,COc1cc2c(cc1N(C(C)C)S(=O)(=O)c1sc3ccc(Cl)cc3c1C)CCNCC2.Cl,70
15,CC(=O)Nc1ncc(C(=O)Nc2cccc(-c3cccc(-c4nc5cc(F)ccc5[nH]4)c3)c2)s1,93
16,CC1(CCN2CCC(c3c[nH]c4cnccc34)CC2)CCCc2c(Br)cccc2C1=O.Cl (stereo not given),66
17,CN(C)CCCNc1nccc(N(C)c2ccc(NC(=O)Nc3cc(C(F)(F)F)ccc3F)cc2)n1.O=C(O)C(F)(F)F,25
18,CCCCSc1nc2c(c(=O)n1Cc1ccco1)C1(CCCCC1)Cc1ccccc1-2,78
19,O=c1ccccn1CCCC1CCCCN1 (stereo not given),0
20,COc1cc(-c2nc3c4ccccc4c4ccccc4c3[nH]2)cc(OC)c1OC,10

row,SMILES,Inhibition [%]
1,O=C(O)C1CC(=O)N(c2ccc(Cl)cc2)C1 (stereo not given),33
2,NCC1CCCN1Cc1ccc(-c2ccc(-c3nc4cc(F)ccc4[nH]3)cc2)cc1.O=C(O)C(F)(F)F (stereo not given),100
3,Oc1cccc(Nc2nc(NCc3ccccc3)c3ccccc3n2)c1,99
4,Cc1cccc2nc(-c3cccc(-c4cccc(CNCCCN5CCCC5=O)c4)c3)[nH]c12.O=C(O)C(F)(F)F,76
5,NC(=O)c1ccsc1NC(=O)CNC(c1ccc(F)cc1)c1cccs1 (stereo not given),71
6,O=C(NCC1CCN(C/C=C/c2ccccc2)CC1)Nc1ccc(Oc2ccccc2)cc1,11
7,Cc1cc(NC(=O)c2ccco2)ccc1OC1CCN(Cc2ccccc2)CC1.O=C(O)C(F)(F)F,95
8,O=C(Nc1ccc(OC2CCN(Cc3ccccc3)CC2)c(Cl)c1)c1cccs1.O=C(O)C(F)(F)F,95
9,Cc1ccccc1C1CCN(C2CCC(NC(=O)/C=C/c3cccc(F)c3)CC2)CC1 (stereo not given),38
10,Cc1cc(NC(=O)Nc2ccc3ccn(C)c3c2)c2ccccc2n1,69
11,CCc1c(CCNCCCCCNCCc2ccc(OC)c(OC)c2CC)ccc(OC)c1OC.Cl,1
12,CC(=O)N(C)C1CCN(Cc2cccc(-c3ccc(-c4nc5cc(F)ccc5[nH]4)cc3)c2)C1.O=C(O)C(F)(F)F (stereo not given),19
13,Nc1c2c(nc3ccccc13)C(=Cc1ccc(O)cc1)CCC2,6
14,Cn1cncc1C(=O)Nc1cccc(-c2cccc(-c3nc4ccccc4[nH]3)c2)c1,35
15,O=c1cnc2ccc(F)cc2n1CCN1CCC(NCc2cc(-c3ccccc3)cs2)CC1,14
16,CC1(C)N=C(N)N=C(NOCCCCCCONC2=NC(N)=NC(C)(C)N2)N1,98
17,CCn1cnc2c(Nc3cccc([N+](=O)[O-])c3)nc(N3CCC(N4CCCCC4)CC3)nc21,35
18,Cn1nc(-c2cccc(CNC3CCc4ccccc43)c2)c2cnc(NC3CCCC3)nc21 (stereo not given),23
19,CCOc1cc(NC(=O)Nc2ccnc3ccccc23)cc(OC)c1.Cl,73
20,O=C(NCCCCN1CCC(c2ccc3c(c2OCC(O)c2ccc(Cl)cc2)CCCC3)CC1)c1ccc(-c2ccc(C(F)(F)F)cc2)cc1 (stereo not given),67
